Source: PubChem
In the library only some 3% were active in any assay of this set; here they are far more common.
GRP78 ERSR act: inducers of ER stress response in human glioma cells; U87-MG GRP78 promoter luciferase reporter, 16 h; Potency, µM, for the others: top-dose activation, usual class: activators; 420,000 tested, 0.02% active; AID 602332; also: potency is read from the fitted curve at half-maximal effect; series mostly up to about 76 µM; % of control where 0% means no effect; nearly all actives have a fitted effect of over 35% in size
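Stably transfected U87-MG human glioma cells carrying a GRP78-based luminescent sensor were seeded at 1000 cells/well, pin-dosed with compounds and incubated 16 h. Luciferase reagent was then added, and end-point luminescence was read after 10 min at room temperature.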
DRD3 agonist: activates the human D3 dopamine receptor. max activation, %. 410,000 tested, 0.58% active. P35462. D3R DiscoveRx beta-arrestin cells, luminescence, 90 min. AID 652048; in the data active = max activation above about 30%; also: 0% is about no effect
Target sequence (P35462 whole entry, looked up): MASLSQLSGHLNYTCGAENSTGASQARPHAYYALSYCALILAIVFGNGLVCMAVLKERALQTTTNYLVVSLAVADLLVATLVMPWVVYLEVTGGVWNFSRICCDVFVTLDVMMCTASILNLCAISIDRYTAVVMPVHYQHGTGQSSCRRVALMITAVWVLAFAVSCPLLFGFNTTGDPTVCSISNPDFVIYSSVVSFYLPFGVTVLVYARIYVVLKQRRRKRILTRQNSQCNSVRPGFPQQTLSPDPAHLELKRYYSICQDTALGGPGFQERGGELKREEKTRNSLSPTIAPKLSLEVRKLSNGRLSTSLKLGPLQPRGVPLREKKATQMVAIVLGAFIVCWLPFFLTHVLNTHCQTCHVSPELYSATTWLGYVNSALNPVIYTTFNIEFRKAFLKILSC
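Agonist-mode cell screen: cells plated at 1500/well and incubated overnight at 37 °C, then exposed to library compounds for 90 min at 37 °C. Detection reagent was added for 30–60 min at room temperature, and luminescence was read.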
Nrf2 ARE act: Nrf2 pathway activation; AREc32 ARE-luciferase reporter (MCF7-derived line), luminescence, 24 h; Potency, µM (highest dose often 46.1 µM), inactives show at the top dose activation, hits mostly activators; 410,000 tested, 0.31% active; AID 624171; also: potency is read from the fitted curve at half-maximal effect; % of control where 0% means no effect; nearly all actives have a fitted effect of over 65% in size
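ARE-driven firefly luciferase activity in AREc32 cells measured after a 24 hr compound exposure at 37 deg C, using Steady-Glo reagent and a 30 min room-temperature hold.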
D3 antag: antagonists of human D3 dopamine receptor. P35462. D3R cells, DiscoveRx beta-arrestin luminescence, antagonist mode; hits give low values. max response, negative = inhibition, %. 360,000 tested, 2.5% active. AID 652054; in the data active = max response below about -50%; inconclusive = no clear call, values can overlap the other calls; also: % is scaled to controls: 0 for no effect and ±100 for the full control effect
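Cells expressing the human receptor were seeded at 1500 cells/well, incubated overnight at 37 degrees C in 5% CO2, then exposed to library compounds with dopamine controls for 90 minutes at 37 degrees C before luminescent detection.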
Starred values were filed as active, the others as inactive; ? = inconclusive; / = no result shown; [ ] = remark or other dose. Unless noted, calls follow the shape of the dose curve; as a rule, active = well fitted curve in the direction sought with a large enough effect; inconclusive = small, poorly fitted or top-dose-only effect, or another doubt; inactive = no such curve, though single readings can be large; an effect the other way counts as inactive or inconclusive.

SMILES	GRP78 ERSR act	DRD3 agonist	Nrf2 ARE act	D3 antag
Cc1nn2c(-c3ccco3)nnc2c2ccccc12	-1%	-4	0.56µM*	26
CC(CCc1ccc2c(c1)OCO2)NN (centres undefined)	-2%	-3	/	/
c1ccc2c(CCc3c[nH]c4ccccc34)ccnc2c1	-5%	/	/	/
Cc1ccc(-c2nc(S(=O)(=O)c3ccccc3)c(SCC(=O)NC3CCCCC3)o2)cc1	-2%	1	-1%	/
FC(F)(F)c1cc(Nc2ccccc2)nc(-c2ccccn2)n1	1%	-2	2%	-5
Cc1cc(C)c2c(n1)NCCC2	-2%	/	/	/
CCC(=O)O[C@H]1CC[C@H]2[C@@H]3CCc4cc(O)ccc4[C@H]3CC[C@]12C	/	17	/	/
COc1cc(OC)cc(C(=O)NCC2Cc3cccc(-c4nc(C)cnc4C)c3O2)c1 (centres undefined)	-1%	/	/	/
CCOc1cc(N2C(=O)CC3CS(=O)(=O)CC32)c(OCC)cc1NC(=O)c1ccccc1 (centres undefined)	-2%	-3	-1%	-62*
CCN(CC)S(=O)(=O)c1ccc(S(=O)(=O)Nc2ccc3c(c2)oc2ccccc23)cc1	5%	1	2%	-58*
O=c1nc2c(O)cccn2c2c1c(=O)[nH]c1ccccc12	-2%	4	5.6µM*	5
Cc1cccc(C(C)(C)C)c1OCCN1CCCC1	-4%	-36	0%	-93*
Cn1c(=O)n(Cc2ccc(F)cc2)c(=O)c2c1nc1n2CCCN1C1CCCCC1	-7%	1	0%	-99*
CN1CCN(C2=Cc3ccccc3Sc3cc(F)c(F)cc32)CC1	-16%	2	3%	-62*
Cc1cccc(N2CCN(CC(=O)NCC3CCCCC3)CC2)c1C	-1%	-6	0%	-63*
O=C(NCCCN1CCc2ccccc2C1)C1CCN(S(=O)(=O)N2CCCC2)CC1	-4%	-28	1%	-80*
CCOc1cc(/C=C/C(=O)c2ccc3c(c2)OCCO3)ccc1OCC(=O)N(C)C	-9%	2	11µM*	-5
COc1ccc(OCC(=O)c2c(O)c3ccccc3oc2=O)cc1	2%	14	0%	-114*
CN1CCN(C2CN(Cc3cn(Cc4cccc(C(F)(F)F)c4)nn3)S(=O)(=O)C2)CC1 (centres undefined)	/	-2	0%	-51*
Cc1ccc(OCC(=O)N/N=C/C=C/c2ccco2)c(Br)c1	?	2	26%	-3
CC(=O)c1ccc(F)c(-c2cc(C)cc3c2OC(CNC(=O)C[C@@H]2C[C@@H](C)NC(=S)N2)C3)c1 (some centres undefined)	0%	/	/	/
COc1ccc(C(NC(=O)C2CCN(CCc3ccccc3)CC2)c2ccccn2)cc1 (centres undefined)	-4%	-18	0%	-75*
CCC(CC)=N/N=C/c1c(O)n(CC)c2cc(C3=NNC(=O)CC3)ccc12	-4%	-2	4%	-53*
O=c1c(-c2cccc3ccccc23)[n+]([O-])c2ccccc2n1O	-4%	-2	0%	-53*
COC(=O)C1=C(C(=O)c2ccccc2)C(c2ccc(OC)c(OC)c2)Nc2nnnn21 (centres undefined)	6%	-4	10%	-75*
SMILES	GRP78 ERSR act	DRD3 agonist	Nrf2 ARE act	D3 antag
CN(C)c1ccc(/C=C/c2ccnc3ccc(Br)cc23)cc1	0%	/	/	/
COc1cccc(C(=O)NCc2nc(-c3cccc(NC(=O)c4ccoc4C)c3)oc2C)c1OC	-7%	/	/	/
CNC(=O)CSc1nnc(C(C)C)n1C	1%	-5	0%	-12
Cc1ccc(Sc2c(O)c3ccccc3n(C)c2=O)cc1	-2%	1	-1%	13
COC(=O)c1c(-c2ccsc2)sc2ccc(-c3cc(OC)c(OC)c(OC)c3)cc12	-3%	53*	4%	49
CCOc1ccc(NC(=O)CN2CCN(c3ccccc3C)CC2)cc1S(=O)(=O)N1CCCC1	-2%	-24	0%	-62*
Cc1cccc(C(=O)O[C@H]2[C@H](Cc3ccccc3)NS(=O)(=O)[C@H]3CC4C=C[C@]23O4)c1	-5%	12	4%	4
O=C1c2ccc(Oc3cccc([N+](=O)[O-])c3)cc2C(=O)N1c1ccccn1	-3%	-1	-1%	-5
O=C1Cc2ccccc2Sc2c(OCCN3CCCCC3)cccc21	-1%	-31	0%	-65*
N#Cc1cccn1-c1nccc(-c2cccs2)n1	3%	16	4.5µM*	14
COCC(=O)Nc1cc(C(=O)N2CCCC2c2nccs2)c2c(c1)nc(-c1ccncc1)n2C (centres undefined)	-2%	/	/	/
COc1cccc(-c2nn(C)c3sc(C(=O)N4CCN(c5cccc(C)c5)C(C)C4)cc23)c1 (centres undefined)	-1%	48*	-1%	/
Clc1ccccc1OCCCCN1CCCCC1	7%	-25	0%	-95*
O=C(CSc1nccc(-c2cccs2)n1)Nc1ccc(Cl)cc1	-3%	-6	?	2
OC(COCC1COc2ccccc2O1)CN1CCN(c2ccccc2F)CC1 (centres undefined)	-6%	26	0%	?
CC(=O)Nc1ccc(OCC(O)CN2CCN(c3cccc(Cl)c3)CC2)cc1 (centres undefined)	2%	34*	0%	-18
Nc1c2c(nc3ccc(Br)cc13)N(Cc1ccccc1)CC2	-2%	-3	11%	-59*
Cc1ccccc1-c1nc(S(=O)(=O)c2ccccc2)c(N2CCCC2)o1	-2%	-3	2%	17
COc1cccc(CNC(=O)CN2N=C(c3ccc(C)cc3)CCC2=O)c1	-4%	33*	0%	/
Cc1ccccc1Oc1cc(-n2ncc(Cl)c(Cl)c2=O)ncn1	-13%	-54	?	-97*
CC(=O)NC1CCCC1C#N (centres undefined)	-2%	/	/	/
Cc1cc(C(C)(C)C)ccc1OCCCCN1CCCC1	-6%	-15	1%	-11
COc1ccccc1C1CCN(Cc2c(C)[nH]c3ccccc23)CC1	-6%	-18	16%	-89*
CC(=O)c1ccc(-c2cccc(-c3cc(=O)oc4ccc(C(C)(C)C)cc34)c2)cc1	-1%	39*	5%	37
CCC1Cc2cc(O)ccc2C2=C1c1ccc(O)cc1CC2CC (centres undefined)	3%	/	/	/
SMILES	GRP78 ERSR act	DRD3 agonist	Nrf2 ARE act	D3 antag
CN(C)C(=O)COC(=O)c1ccccc1OCC(=O)Nc1ccc(Br)cc1	-2%	/	/	/
COC(=O)CSC1=C(C#N)C(=O)NC(c2ccccc2)S1 (centres undefined)	-8%	-2	0%	-74*
O=c1cc(-c2ccccc2)nc(SCc2ccc(Cl)cc2)[nH]1	-1%	1	0%	27
COC(=O)[C@H]1C2CC3c4[nH]c5ccccc5c4CCN3CC2CC[C@@H]1O (some centres undefined)	-4%	/	/	/
O=C(CCC1N=C2c3ccccc3N=C(SCc3ccc(F)cc3)N2C1=O)NC1CCCCC1 (centres undefined)	0%	-4	5%	/
O=[N+]([O-])c1cccc(/C=N/Nc2nc(NCc3ccccc3)nc(N3CCOCC3)n2)c1O	-1%	-37	18%	-138*
